Screening results from PubChem.
IL-1B inflam inh = inflammasome signaling inhibition, IL-1 beta readout | THP-1 LPS/ATP IL-1B secretion, AlphaLISA, 16 h; active compounds read low | activity change, % at 57.5 µM | 360,000 compounds, 4.7% hits | AID 743279; in the data active means activity change below about -50%; inconclusive means mostly about -30% to -49%
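Secreted IL-1B measured by AlphaLISA bead assay after 16 h compound exposure of THP-1 cells; compounds (final up to 57.5 uM) added 1 h before LPS (250 ng/mL) and ATP (1.25 mM) stimulation; lower signal means less secretion.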
TDP1 cell CPT = growth inhibition of DT40 Tdp1-/-;hTDP1 cells with camptothecin (screen for TDP1 inhibitors). Potency, µM (top dose mostly 46.2 µM), for inactives: at the top dose activity change, negative = growth inhibition, actives largely listed as inhibitors. chicken DT40 Tdp1-/-;hTDP1 cells + 20 nM CPT, ATP luminescence, 48 h. 420,000 compounds, 12% hits; further: potency means the concentration at half of the fitted maximal effect; nearly all actives have a fitted effect of over 55% in size
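Cell growth measured by CellTiter-Glo luminescence after a minimum 48 h, 37 C compound exposure with 20 nM CPT in Tdp1-knockout DT40 cells stably expressing hTDP1, seeded 400/well; qHTS titration format.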
HT1080 IDH1KD tx = kills HT-1080 cells with IDH1 knockdown. HT-1080 IDH1 knockdown viability, ATP luminescence, 48 h. Potency, µM (top dose mostly 46.1 µM), without a hit: at the highest dose activity, negative = toxicity, actives largely listed as cytotoxic. 360,000 compounds, 2% hits. AID 686971;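 further: potency means the concentration at half of the fitted maximal effect; 0% = DMSO wells and -100% = cell-free medium wells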
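Knockdown cells (IDH1KD HT-1080) received compounds 2 h after plating at 750 cells/well and were kept 48 h at 37 °C in 5% FBS RPMI. A CellTiter-Glo luminescence read gave % activity for curve fitting.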
HT1080NT lethal = kills 2HG-producing HT-1080-NT fibrosarcoma cells. HT-1080-NT fibrosarcoma viability, CellTiter-Glo ATP luminescence, 48 h. 360,000 compounds, 1.6% hits. Potency, µM (top dose mostly 46.1 µM), without a hit: at the highest dose activity, negative = less viability, most hits filed as cytotoxic;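 further: NT is the 2HG producing partner of a matched IDH1 knockdown line; potency means the concentration at half of the fitted maximal effect; 0% = DMSO-treated cells and -100% = media-only wells without cells; nearly all actives have a fitted effect of over 55% in size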
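HT-1080-NT fibrosarcoma cells (2HG-overproducing), 750 cells/well in RPMI with 5% FBS, dosed after 2 h and incubated 48 h at 37C. CellTiter-Glo luminescence normalized to DMSO and no-cell wells; concentration-response curves fitted and classed.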
DT40 TDP1 no CPT = qHTS for Inhibitors of human tyrosyl-DNA phosphodiesterase 1 (TDP1): qHTS in cells in absence of CPT. DT40 Tdp1-/- hTDP1 cells, no CPT, ATP luminescence, 48 h. Potency, µM (doses to about 46.2 µM), for the others: at the top dose activity change, negative = growth inhibition, most hits filed as inhibitors. 420,000 compounds, 15% hits; further: potency means the concentration at half of the fitted maximal effect; nearly all actives have a fitted effect of over 55% in size
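DT40 Tdp1-/-;hTDP1 cells, no CPT (DMSO vehicle only), 400 cells/well; compounds pin-transferred; ≥48 hr, 37 °C; CellTiter-Glo 30 min RT dark, luminescence read.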
* = called active by the depositor; ? = inconclusive; . = not tested or not shown; [ ] = another dose, or the depositor's remark. Shown are actives, neighbours in structure and some others; about 19% of the full set was active somewhere. Unless noted, the call rests on the fitted dose curve; in most records, active means well fitted curve in the direction sought with a large enough effect; inconclusive means small, poorly fitted or top-dose-only effect, or another doubt; inactive means no such curve, though single readings can be large; an effect the other way counts as inactive or inconclusive. Unless noted, on the % scale 0 is the no-effect control and ±100 the full control effect.

SMILES	IL-1B inflam inh	TDP1 cell CPT	HT1080 IDH1KD tx	HT1080NT lethal	DT40 TDP1 no CPT
CC1=NN(c2ccccc2C(=O)O)C(=O)C1N=Nc1ccccc1 (centres undefined)	17	13µM*	7%	12%	21µM*
CCn1c(C(=O)N2CCC(C(=O)NCc3ccc4c(c3)OCO4)CC2)cc2sccc21	0	23µM*	-2%	-26%	15µM*
Cc1ccc(OCc2ccc(C(=O)Nc3ccc(S(N)(=O)=O)cc3)o2)cc1	0	-17%	8%	5%	?
O=c1c(-c2cc(F)cc(F)c2)nc2cnc(N3CCOCC3)nc2n1Cc1ccc(F)cc1	.	9%	.	.	20%
COc1ccc(-c2nc(CN3CCCCC3CCc3ccccn3)c(C)o2)cc1 (centres undefined)	15	6%	-12%	-12%	?
CCCCNS(=O)(=O)c1ccc(NC(=O)Cc2ccc(OC)cc2)cc1	36	13µM*	-9%	-1%	7.3µM*
O=C(CSc1nc2ccccc2c2nc3ccccc3n12)NCc1ccco1	-4	26µM*	-21%	-22%	23µM*
CN(C)C(CNS(=O)(=O)c1ccc(Cl)cc1F)c1ccco1 (centres undefined)	-1	-18%	0%	-4%	-1%
Nc1nnnn1/N=C/c1ccccc1	-15	2%	-13%	-3%	?
Cc1ccc2nc3c(cc(S(=O)(=O)c4ccccc4)c(=N)n3Cc3ccco3)c(=O)n2c1	-52*	-29%	8%	18%	?
O=C(Nc1cccc(C(F)(F)F)c1)N(Cc1ccc(Cl)cc1)CC(O)C(F)(F)F (centres undefined)	-7	?	18µM*	16µM*	?
Cc1csc(=Nc2ccc(S(=O)(=O)N3CCOCC3)cc2)n1Cc1ccco1	-8	23µM*	7%	1%	23µM*
Cc1ccc(F)cc1S(=O)(=O)NCc1nc(N2CCCC2)c2cccc(C)c2n1	.	?	.	.	23µM*
CCOc1ccc2nc(NC(=O)CSc3ccc(Cl)cc3)sc2c1	-1	?	-18%	-17%	?
COc1ccc(C(=O)Nc2nnc(Cc3ccccc3)s2)c(OC)c1	-9	-18%	-4%	-22%	-5%
Cc1occc1C(=O)NCCN1Cc2ccccc2OC(c2ccccc2F)C1 (centres undefined)	.	2%[9.04 µM]	.	.	?
COC(=O)N/N=C(\C)c1cccs1	-6	-7%	-7%	1%	-6%
O=C(CCNC(=O)c1ccccc1Cl)NCCc1ccc(C(F)(F)F)cc1	8	-7%	-3%	14%	-11%
CCN(CC(=O)Nc1ccccc1OC)C(=O)CSCc1ccc(C)cc1	-15	?	1%	7%	?
CC(C)NC(=S)N/N=C/c1ccccc1[N+](=O)[O-]	19	5%	-1%	-4%	?
CCOC(=O)c1c(CN2CCC(C)CC2)n(C)c2cc(Br)c(OC)cc12	-13	?	0%	18%	16µM*
COc1cc(OC)c(Nc2ncnc3onc(-c4cccc(Cl)c4)c23)cc1Cl	.	9%	.	.	-1%
COc1ccc2nc(C)c3cc(C)oc3c2c1	-24	-11%	13%	3%	-15%
Cc1[nH]c2ccccc2c1C1(O)C(=O)N(Cc2ccccc2Cl)c2ccccc21 (centres undefined)	.	5.8µM*	.	.	5.2µM*
CN(CC(O)COc1ccccc1F)C1CCCCC1 (centres undefined)	12	0%	2%	4%	-3%
SMILES	IL-1B inflam inh	TDP1 cell CPT	HT1080 IDH1KD tx	HT1080NT lethal	DT40 TDP1 no CPT
O=C(Nc1ccccc1)c1ccc[n+](Cc2ccc([N+](=O)[O-])cc2)c1	-59*	0%	5%	5%	2%
Cc1occc1C(=O)N/N=C/C=C\c1ccccc1[N+](=O)[O-]	-15	?	19%	29%	-28%
CCOc1ccc(CCn2c(-c3ccco3)nc3ccccc3c2=O)cc1OCC	-57*	1.3µM*	3.5µM*	?	0.82µM*
Cc1cc(NCC(c2ccccc2)c2ccccc2)n2ncnc2n1	29	?	-6%	7%	?
CCc1nc2ccc(C(=O)Nc3ccc(OC)c(OC)c3)cn2c1N(C)Cc1nccs1	-23	15µM*	0%	5%	?
CC(C)CC(=O)N1CCN(S(=O)(=O)c2ccc3ccccc3c2)CC1	-5	?	-14%	-16%	?
O=C(Cc1n[nH]c(=O)c2ccccc12)OCC(=O)c1ccc2c(c1)OCCO2	64	0.92µM*	8.2µM*	?	1.3µM*
COC(=O)C[C@@H]1C=C[C@H](NC(=O)Cc2ccccn2)[C@@H](CO)O1	27	6%	4%	11%	-13%
O=c1c2nnn(-c3ccccc3)c2ncn1C/C=C/c1ccccc1	-4	-25%	-2%	-7%	26µM*
COC(=O)CSc1ncnc2scc(-c3ccccc3)c12	2	-29%	-7%	-23%	-14%
Cc1cc(C)c(NC(=O)C(=O)NCCc2csc(-c3ccc(F)cc3)n2)c(C)c1	.	18µM*	.	.	16µM*
CC(=O)Nc1ccc(OCCCNC(=O)c2c(-c3ccccc3)noc2C)cc1	13	?	0%	1%	15µM*
CC1(C)CC(=O)/C(=C\c2cccc([N+](=O)[O-])c2)C(C)(C)N1	-82*	?	?	-24%	16µM*
CCCC[n+]1c(-c2ccc(Cl)cc2Cl)csc1Nc1ccccc1	-14	?	0%	-12%	21µM*
OC(CNCCc1ccc(C(F)(F)F)cc1)COc1cccc2ccccc12 (centres undefined)	-63*	?	-11%	-27%	?
CC1CN2C(c3ccc(Cl)cc3)=CSC2=N1 (centres undefined)	0	1%	-2%	9%	-7%
Cc1ncsc1CCC(=O)N1CCCC(Nc2ccc(F)c(F)c2)C1 (centres undefined)	9	13µM*	-7%	-4%	?
O=C(COC(=O)/C=C/c1cccs1)Nc1cccc(S(=O)(=O)N2CCCC2)c1	4	13µM*	14%	5%	23µM*
COCC(C)n1c(C)cc(C(=O)CSc2ncccn2)c1C (centres undefined)	-5	-1%	0%	10%	6%
COC(=O)[C@@]12C[C@@H](CC(=O)NCc3ccc(OC)c(OC)c3)C(=O)N(Cc3ccccc3)C1=CCC(C)(C)C2	-18	18µM*	-10%	-10%	?
CCOCC(=O)N1CCN(c2ccc([N+](=O)[O-])cc2)CC1	-8	?	-4%	-1%	?
CCCN(CC(=O)Nc1ccc(F)c(F)c1F)C(=O)C1=COCCO1	-4	-13%	6%	9%	-4%
